This is an account of results in PubChem BioAssay AID588382 (National Center for Advancing Translational Sciences (NCATS), 2011).

Among all 1,300 compounds or so, about 150 (12%) were called active. Roughly 30% stayed inconclusive and do not appear here. Shown is part of a subset that was picked to be rich in actives. Unmarked numbers belong to inactive results. Calls follow the shape of the dose curve; as a rule, active = well fitted cell-killing curve with a large enough effect; inconclusive = small, poorly fitted or top-dose-only effect, or effect the other way; inactive = flat fitted curve, though single readings scatter.
% is scaled to controls: 0 for no effect and ±100 for the full control effect; potency is read from the fitted curve at half-maximal effect.

The test can be described thus: qHTS of small molecules that selectively kill Giardia lamblia: Hit Validation in HepG2 cytotox.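 Also: compound exposure lasted overnight at 37 deg C; nearly all actives have a fitted effect of over 55% in size.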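 As to activity change, negative = cytotoxicity: viability measured as cellular ATP by ATPLite luminescence.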 The note with it: cell viability; Potency: HepG2 cytotoxicity; series mostly up to 38.3 µM; activity change, negative = cytotoxicity: at the top concentration. In a few lines:
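Counterscreen cytotoxicity: ATPLite luminescence (15 min, room temperature) measured in HepG2 cells exposed overnight at 37 deg C to pin-transferred compound (23 nL) after overnight pre-incubation.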
A general note: Quantitative high-throughput screening tests each substance at several concentrations.
On to `O=C(N/N=C/c1cc2c(cc1[N+](=O)[O-])OCO2)c1ccccn1`, for which the “activity change, negative = cytotoxicity” value was -3.77%.

In the case of `O=C(CN(C1CCCCC1)S(=O)(=O)c1ccc(F)cc1)NCC1CCCO1` (centres undefined), the Potency was 4.65 µM (active).

Turning to `Cc1ccc(CN=c2c([N+](=O)[O-])nn(-c3cccc(C)c3)n2O)cc1`, the “activity change, negative = cytotoxicity” value is 9.21%.

For the compound `COc1cc2nc(N3CCN(c4cc(C)ccc4C)CC3)nc(N)c2cc1OC`, the Potency was 9.27 µM (active).

Turning to `COc1ccc(CNC(=O)COc2cccnc2[N+](=O)[O-])cc1OC`, the “activity change, negative = cytotoxicity” value is 6.39%.

Regarding `O=[N+]([O-])c1ccc(CSc2nnc(-c3cccnc3)o2)cc1`, the “activity change, negative = cytotoxicity” value was -7.7%.

Take `O=C(Nc1ccccc1O)c1ccc([N+](=O)[O-])cc1`: the “activity change, negative = cytotoxicity” value was -1.8%.

For `O=C(Nc1nc2ccccc2s1)c1ccc([N+](=O)[O-])o1`, the “activity change, negative = cytotoxicity” value is 15.5%.

On to `CC(=O)c1ccc(NC(=O)COC(=O)c2ccccc2N=Nc2ccc(N(C)C)cc2)cc1`, for which the “activity change, negative = cytotoxicity” value was 8.9%.

In the case of `COc1ccc(C(=O)c2c(C)oc3cc([N+](=O)[O-])c(O)c([N+](=O)[O-])c23)cc1`, the “activity change, negative = cytotoxicity” value was -8.87%.

Take `Cc1ccc(N/C(C(Cl)=C(Cl)Cl)=C(/Cl)[N+](=O)[O-])c(C)c1`: the “activity change, negative = cytotoxicity” value was 2.94%.

Turning to `O=C(NNC(=O)c1ccc([N+](=O)[O-])o1)c1ccccc1`, the “activity change, negative = cytotoxicity” value is -15%.

With `CC(=O)Nc1ccc(NC(=O)c2c([N+](=O)[O-])cnn2C)cc1`, the “activity change, negative = cytotoxicity” value is 13%.

For the compound `CCC(=O)N1CCN(c2ccccc2NC(=O)c2ccc([N+](=O)[O-])o2)CC1`, the “activity change, negative = cytotoxicity” value is -5.48%.

As to `COc1ccccc1Nc1cc(C)nc2c(C)ccc([N+](=O)[O-])c12`, the “activity change, negative = cytotoxicity” value is 4.71%.

Turning to `O=C(Nc1ccc(N2CCN(Cc3ccccc3F)CC2)cc1)c1ccc([N+](=O)[O-])o1`, the Potency is 2.93 µM (active).

Turning to `COc1ccc2cc(-c3cc(C(=O)OCC(=O)Nc4c(C)n(C)n(-c5ccccc5)c4=O)c4ccccc4n3)ccc2c1`, the Potency is 0.464 µM (active).

`O=[N+]([O-])c1ccc(N2CCN(Cc3ccc([N+](=O)[O-])o3)CC2)cc1`: the “activity change, negative = cytotoxicity” value was 5.82%.

Take `COCCCn1[nH]c2c3c(ccc2c1=O)C(=O)c1ccccc1C3=O`: the “activity change, negative = cytotoxicity” value is -20.1%.

As for `COc1cccc([C@@H]2CC=C(C(=O)O)[C@H](c3ccccc3F)N2S(=O)(=O)c2ccc(C)cc2)c1`, the “activity change, negative = cytotoxicity” value was 8.72%.

Turning to `Cc1cnc([N+](=O)[O-])n1CCOC(=O)NC(=O)c1ccccc1Cl`, the “activity change, negative = cytotoxicity” value was 18%.

On to `Cn1c([N+](=O)[O-])cnc1N1CCN(c2nncs2)C1=O`, for which the “activity change, negative = cytotoxicity” value is -11.6%.

Consider `Cc1ncc([N+](=O)[O-])n1CCOC(=O)NC(NCc1cccnc1)C(Cl)(Cl)Cl` (centres undefined), for which the “activity change, negative = cytotoxicity” value was -2.24%.

As to `O=C(Nc1ccc(F)cc1)C1CCN(C(=O)c2ccc([N+](=O)[O-])cc2)CC1`, the “activity change, negative = cytotoxicity” value is -6.84%.

Consider `O=C(c1ccco1)N1CCN(Cc2cc(=O)c(OCc3ccc([N+](=O)[O-])cc3)co2)CC1`, for which the “activity change, negative = cytotoxicity” value is 5.68%.

Consider `CCOc1cc([N+](=O)[O-])cc(/C=C2/NC(=O)N(Cc3ccccc3F)C2=O)c1O`, for which the “activity change, negative = cytotoxicity” value was 11.1%.

As for `Cc1cc(Nc2ccccc2)c2c([N+](=O)[O-])cc(C)c(C)c2n1`, the “activity change, negative = cytotoxicity” value is 9.04%.

Consider `CCOC(=O)C1=C(C)NC(=O)NC1c1ccc([N+](=O)[O-])o1` (centres undefined), for which the “activity change, negative = cytotoxicity” value was 8.82%.

In the case of `O=C(Nc1nc2c(F)cccc2s1)c1ccc([N+](=O)[O-])o1`, the “activity change, negative = cytotoxicity” value is -2.51%.

With `CC(C)CC(=O)Nc1ncc([N+](=O)[O-])s1`, the “activity change, negative = cytotoxicity” value was 4.4%.

With `CCOc1ccc(NC(=O)C(C)C(Cc2ccc(C)cc2)C(=O)O)cc1` (centres undefined), the “activity change, negative = cytotoxicity” value was 0.187%.

Take `CCn1nc(-c2ccc(C)cc2)nc2c(=O)n(C)c(=O)nc1-2`: the Potency was 5.21 µM (active).

On to `Cc1ncc([N+](=O)[O-])n1CCOC(=O)Nc1ccc([N+](=O)[O-])cc1`, for which the “activity change, negative = cytotoxicity” value was 9.82%.

Regarding `COc1ccccc1C(=O)NC(=O)OCCn1c(C)cnc1[N+](=O)[O-]`, the “activity change, negative = cytotoxicity” value was 13.5%.
